Test results from PubChem BioAssay.

test system: Neuregulin-1 EGF-like domain; test: small molecules binding NRG1 EGF domain – biochemical, small-molecule microarray, 635 nm fluorescence, primary screen (AID 1081); details: higher = more signal;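 also: binding of the protein to compounds printed on small-molecule microarray slides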

Point of comparison: `Cc1ccc(S(=O)(=O)N2[C@@H](c3ccccc3)C(C(=O)O)=C[C@H]2C(C)(C)C)cc1`, composite z-score 1.23. Against it:
- O=C(O)C1=CC[C@H]2C(=O)N(c3ccccc3)C(=O)[C@@H]12 — lower, 1.16
- C=CC[C@H](OC(=O)Nc1ccc(SC)cc1)c1ccc(O)c(F)c1 — lower, 1.07
- COC(=O)C1(CC(C)C)C=C2C(=C(C)C(=O)C2C)CN1 (stereo not given) — lower, 0.641
- [N-]=[N+]=NCc1ccccc1C[C@]1(C(=O)N2CCCCC2)COC(c2ccc(OCCCO)cc2)=N1 — lower, 0.996
- C=C[C@H](C)[C@@H](OC(=O)Nc1ccc(SC)cc1)c1ccc(OCCO)cc1 — higher, 1.26
- COC(=O)Cn1c(C(=O)N(C)C)cc2c1C[C@H]1CN(C(=O)c3ccccc3)[C@@](Cc3ccccc3)(C(=O)OC)[C@@H]21 — lower, 0.641
- O=C1c2ccccc2[C@](Cc2ccccc2I)(C(=O)NCCN2CCOCC2)[C@H](c2ccc(CO)cc2)N1Cc1ccccc1C(F)(F)F — higher, 1.25
- Cc1ccc(S[C@]2(C(=O)NCCN3CCOCC3)CC(=O)N(C(C)C)[C@@H]2c2ccc(CO)cc2I)cc1 — higher, 1.35
- C=C(CCCC)C(=O)CC[C@H](OC(=O)c1ccccc1-c1ccccc1C(=O)O)c1cccc(OCCO)c1 — lower, 0.652
- [N-]=[N+]=Nc1ccccc1C[C@@]1(C(=O)NCc2ccccc2)N=C(c2ccc(OCCCO)cc2)O[C@@H]1c1ccccc1 — lower, 0.747
- C=CCNC(=O)[C@@H]1[C@H]2C(=O)O[C@H](c3ccccc3)[C@H](c3ccccc3)N2[C@H](c2ccc(OCCO)cc2)[C@@]12C(=O)Nc1ccc(C#CC3=CCCCC3)cc12 — higher, 1.29
- CC(C)C[C@@H]1NC(=O)[C@H]2C[C@@H](C(=O)O)[C@@H](c3cccc(OCCO)c3)N2C1=O — higher, 1.48
- CC(C)c1ccc(NN2C(C(O)C(C)c3ccccc3)C=CC3C(=O)N(c4ccccc4)C(=O)C32)cc1 (stereo not given) — lower, 1.12
- CCOC(=O)C1=CC[C@@H](c2ccccc2)N(S(=O)(=O)c2ccc(C)cc2)[C@@H]1C#N — lower, 1.05
- COCCOC(=O)N1C(=O)[C@@]2(c3cc(C#CCC(C(=O)OC)C(=O)OC)ccc31)[C@H](C(=O)N1CCc3cc(OC)c(OC)cc3C1)[C@H]1C(=O)O[C@H](c3ccccc3)[C@H](c3ccccc3)N1[C@@H]2c1ccccc1OCCO — lower, 1.22
- CN(C)CCCC[C@@H]1NC(=O)[C@H]2C[C@@H](C(=O)NCCCCCCNC(=O)CS)[C@@H](c3cccc(OCCO)c3)N2C1=O — lower, 0.334
- COc1cc2c(cc1O)C(C)N(Cc1sc3ccccc3c1Cl)CC2 (stereo not given) — lower, 0.343
- COCCOC(=O)N1C(=O)[C@@]2(c3cc(C#CCC(C(=O)OC)C(=O)OC)ccc31)[C@H](c1ccc(O)cc1)N1[C@H](c3ccccc3)[C@H](c3ccccc3)OC(=O)[C@H]1[C@@H]2C(=O)N1CCc2cc(OC)c(OC)cc2C1 — lower, 1.14
- CCOC(=O)C1=CCC(c2ccncc2)N(S(=O)(=O)c2ccc(C)cc2)C1 (stereo not given) — lower, 1.21
- COC(=O)[C@@]1(Cc2ccc(F)cc2)[C@H]2c3cc(C(=O)N4CCCC4)n(Cc4ccc(C(F)(F)F)nc4)c3C[C@H]2CN1C(=O)c1ccccc1 — lower, 0.92
- CC(C)(C)OC(=O)CC[C@@]1(C(N)=O)N=C(c2ccc(OCCCO)cc2)O[C@@H]1c1ccccc1CN=[N+]=[N-] — higher, 1.44
- C=CCNC(=O)[C@H]1[C@@H]2C(=O)O[C@@H](c3ccccc3)[C@@H](c3ccccc3)N2[C@@H](c2ccc(OCCO)cc2)[C@]12C(=O)N(C(=O)OCCOC)c1ccc(C#CCC(C(=O)OC)C(=O)OC)cc12 — lower, 1.19
- C=CCOC(=O)[C@H]1[C@@H]2C(=O)O[C@@H](c3ccccc3)[C@@H](c3ccccc3)N2[C@@H](c2ccc(OCCOC(=O)[C@@H]3C[C@@H]4C(=O)N[C@@H](Cc5ccccc5)C(=O)N4[C@@H]3c3ccc(O)cc3)cc2)[C@]12C(=O)Nc1ccc(I)cc12 — lower, 1.08
- CCN1C(=O)C2CC(=O)C3C(CN(S(=O)(=O)c4ccc(C)cc4)C3c3ccc(C)cc3)C2C1=O (stereo not given) — lower, 1.18
- C=C(C)C1CN([C@H](CO)c2ccccc2)C(=O)/C1=C\c1ccccc1 (stereo not given in full) — lower, 0.465
- C=C(COC)C(=O)CC[C@H](OC(C)=O)c1ccc(CO)o1 — lower, 0.0976
- COC(=O)C(CC#Cc1ccc2c(c1)[C@]1(C(=O)N2)[C@H](C(=O)NC[C@H](O)c2ccccc2)[C@H]2C(=O)O[C@H](c3ccccc3)[C@H](c3ccccc3)N2[C@@H]1c1ccc(O)cc1)C(=O)OC — lower, 0.773
- C=C[C@H](OC)[C@@H](O)c1ccc(OC)c(O)c1 — lower, -0.673
- CC[C@@H](O[Si](C#C[Si](C(C)C)(C(C)C)C(C)C)(C(C)C)C(C)C)c1cn(Cc2cccc(Cl)c2)nn1 — lower, 0.69
- COC(=O)C1=CC(c2ccc(CO)cc2)=CC(C2CC2)N(Cc2cc3c(cc2Br)OCO3)C=C1C(=O)OC (stereo not given) — lower, 1.15
- O=C(NCCN1CCOCC1)[C@@H]1c2ccccc2C(=O)N(CC23CC4CC(CC(C4)C2)C3)[C@H]1c1ccc(CO)cc1 — higher, 1.39
- COCCCNC(=O)[C@@]1(CCC(=O)OC(C)(C)C)N=C(c2ccc(OCCCO)cc2)O[C@H]1c1ccccc1 — higher, 1.3
- CN1C2C=C(c3ccc(CO)cc3)C(C3C(=O)N(C(N)=O)C(=O)C32)C1C1CC1 (stereo not given) — lower, 0.663
- N#Cc1ccc(NN2C(C(O)c3ccc(B(O)O)cc3)C=CC3CN(c4ccccc4)C(=O)C32)cc1 (stereo not given) — lower, 1.07
